Test results reported in PubChem BioAssay AID588413 (Sanford-Burnham Center for Chemical Genomics, 2011).
The campaign covered roughly 340,000 compounds. About 2,500 (0.74%) were called active.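 Rule for the calls: active = inhibition above about 55% (limit read from the data); inactive = the rest.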 The sample as a whole holds a higher share of actives than the screen did.

Test: Gli-Sufu pathway antagonists, primary screen, luciferase luminescence, Sufu-KO-LIGHT cells, uHTS (AID 588413);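 note: 0% = DMSO-treated cells and 100% = wells with medium but no cells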
Conditions: Sufu-KO-LIGHT fibroblasts, Gli luciferase reporter luminescence; at 5 µM; hits give high values

Structure (SMILES) | inhibition
COc1ccc(C2=Nn3c(nnc3-c3ccccc3OC)SC2)cc1OC1CCCC1 | 67.1% (active)
O=C1Cc2ccccc2Sc2ccc(Cl)cc21 | 3% (inactive)
c1ccc(C(=NNc2nc3ccccc3s2)c2ccccn2)cc1 | 82.5% (active)
O=C(N/C(=C\c1ccc([N+](=O)[O-])cc1)C(=O)N1CCOCC1)c1cccc(Br)c1 | 14.4% (inactive)
Cn1cnc2c1c(=O)n(Cc1ccccc1C#N)c(=O)n2C | 6.5% (inactive)
Cc1ccc(CN(CC(=O)NC2CCCCC2)C(=O)c2csnn2)cc1 | -19.5% (inactive)
CCn1c(/C=C/c2ccc([N+](=O)[O-])o2)nc2ccccc2c1=O | 80% (active)
CCc1ccc(CNC(=O)C2CCCN(c3nc4ccccc4o3)C2)cc1 (stereo unspecified) | 5.09% (inactive)
COc1ccc(S(=O)(=O)NC(C)c2ccccc2)cc1C(=O)N1CCCCC1 (stereo unspecified) | 12.8% (inactive)
COc1cc(C(F)(F)F)c(C(=O)N(C)c2ccc(Cl)cc2)cn1 | 0.82% (inactive)
CCCCCN(C(=O)NC(=O)Nc1cccc(C)c1C)S(C)(=O)=O | -3.52% (inactive)
O=C1C=C(c2cc(C(F)(F)F)cc(C(F)(F)F)c2)C[C@@H](c2ccc3c(c2)OCO3)C1 | 6.64% (inactive)
O=C(/C=C/c1ccc([N+](=O)[O-])o1)NNC(=O)c1ccc(F)cc1 | 67.6% (active)
CC[C@H]1CN2CCc3cc(OC)c(OC)cc3[C@@H]2C[C@@H]1C[C@H]1NCCc2cc(OC)c(OC)cc21 | 71.3% (active)
COc1ccc(C2C(C#N)=C(/N=C/N3CCOCC3)OC3=C2C(=O)CC(C)(C)C3)cc1OC (stereo unspecified) | 1.58% (inactive)
c1c2c(cc3sc(N4CCCCC4)nc13)OCCO2 | 66.6% (active)
Cc1ccc(F)c(NC(=O)CCc2ccccc2)c1 | -20.7% (inactive)
COc1cc(/C=N/NC(=O)c2cc(-c3ccccc3C)nc3ccccc23)cc(OC)c1O | 3.09% (inactive)
Cc1ccc(NC(=O)[C@H](Cc2ccccc2)NC(=O)C2CCNCC2)cc1 | 2.89% (inactive)
COc1cccc2cc(C(=O)N(C)C)c(=O)oc12 | -0.51% (inactive)
CC1(C)Cc2c(cnn2-c2cccc(F)c2)C(NC(=O)c2cc[n+]([O-])cc2)C1 (stereo unspecified) | -1.99% (inactive)

Structure (SMILES) | inhibition
CCCCn1c(SCC(=O)N2CCC(C(=O)OCC)CC2)nc2cc(S(N)(=O)=O)ccc21 | 6.66% (inactive)
COc1ccc(CC(=O)NCC(=O)N/N=C/c2cc(Br)ccc2OC)cc1 | -1.49% (inactive)
COc1ccccc1-c1nnc(NC(=O)c2cccc(N3C(=O)CCC3=O)c2)o1 | -6.14% (inactive)
CN1C2CCC1CC(NC(=O)c1ccc([N+](=O)[O-])cc1)C2 (stereo unspecified) | -0.59% (inactive)
COc1cccc(NC(=O)COC(=O)CCOc2ccccc2OC)c1 | -1.81% (inactive)
CCc1cccc2c3c([nH]c12)C(CC)(CC(=O)O)OCC3 (stereo unspecified) | -4.38% (inactive)
CSc1ccccc1NC(=O)Cc1ccc(Br)cc1 | 1.53% (inactive)
Cc1ccc(-n2ncc3c2CCCC3NC(=O)c2cnccn2)cc1C (stereo unspecified) | 20.6% (inactive)
COc1cc(Cl)c(C)cc1NC(=O)CSc1nnc(CN2CCCC2)o1 | 1.49% (inactive)
O=C(OC12CC3CC(CC(C3)C1)C2)c1ccc(NCc2cc(O)ccc2O)cc1 | 70.4% (active)
NS(=O)(=O)c1ccc(CCNC(=O)CCCn2c(SCC(=O)N3CCCC3)nc3ccsc3c2=O)cc1 | 79.4% (active)
COc1ccc(C(=O)COC(=O)Cn2cnc3c2c(=O)n(C)c(=O)n3C)c(OC)c1 | 3.81% (inactive)
COc1ccccc1CNC(=O)C1CCN(S(C)(=O)=O)CC1 | -3.13% (inactive)
O=c1ccc2c(-c3ccccc3S(=O)(=O)O)c3ccc(O)c(O)c3oc-2c1O | 9.16% (inactive)
Cc1cc(S(=O)(=O)N2CCOCC2)ccc1OCC(=O)Nc1cccc(C(F)(F)F)c1 | -8.26% (inactive)
CC1(C)CCSC(/C=C/c2ccccc2)=N1 | 4.7% (inactive)
CCCc1nnc(SCC(=O)Nc2ccc(C(=O)OCC)cc2)o1 | -7.14% (inactive)
O=C(OC1CCOC1=O)c1ccc(-c2nc3ccccc3s2)s1 (stereo unspecified) | -21% (inactive)
COc1ccccc1N1CCN(C(=O)c2cc(=O)c3cc(C)cc(C)c3o2)CC1 | 56.9% (active)
COc1cccc2cc(C(=O)N3CCN(C(=O)c4ccccc4)CC3)c(=O)oc12 | 0.62% (inactive)
CCS(=O)(=O)N1CCCC(C(=O)NCCCN(C)Cc2ccccc2)C1 (stereo unspecified) | 9.61% (inactive)

Structure (SMILES) | inhibition
Cc1cccc(C)c1NC(=S)N1CCCCCC1 | 3.64% (inactive)
Cc1c(C(=O)NCC(c2ccco2)N2CCCC2)oc2ccc(Cl)cc12 (stereo unspecified) | 16.9% (inactive)
COc1cccc(/C=N/NC(=O)c2[nH]nc3c2CCc2ccccc2-3)c1O | 81.1% (active)
C/C=C/c1ccc(OCC(=O)OCC(=O)Nc2c(C)nn(-c3ccccc3)c2C)c(OC)c1 | -14.7% (inactive)
CC(=O)c1ccc(NC(=O)C(C)OC(=O)c2ccc(NS(=O)(=O)c3ccc4[nH]c(=O)[nH]c4c3)cc2)cc1 (stereo unspecified) | 7.04% (inactive)
CC(=O)Cn1cnc2c(cnn2-c2ccccc2)c1=O | -18.4% (inactive)
COc1cccc2c1C(=O)c1c(O)c3c(c(O)c1C2=O)CC(O)(C(C)=NNC(=O)c1ccc(Cl)c(Cl)c1)CC3OC1CC(N)C(O)C(C)O1 (stereo unspecified) | 71.2% (active)
CCCN(CCC)C(=S)Nc1cc(C(=O)OC)ccc1C(=O)OC | 1.47% (inactive)
Cc1[nH]nc(-c2ccc(OCc3cnn(-c4ccccc4)c3)cc2O)c1Oc1ccc(Cl)cc1 | 4.97% (inactive)
COc1ccc(OC)c(CN2C(=O)CCC2(C)C(=O)NC2CCCCCC2)c1 (stereo unspecified) | 23.4% (inactive)
COc1cccc(C(=O)Nc2c3c(nn2-c2cccc(C)c2C)CS(=O)(=O)C3)c1OC | 5.94% (inactive)
CC(=NNC(=S)N1CCCCCC1)c1ccccn1 | 63.6% (active)
CC(C)(C)OC(=O)C[C@H]1C/C=C\C[C@@H](CC(=O)N[C@H](CO)Cc2ccccc2)C(=O)NC[C@@H](c2ccccc2)OC1=O | 4.33% (inactive)
CCOC(=O)CNC(=O)CSc1nnc(-c2cccc(OC)c2)n1CC | 7.3% (inactive)
CCOc1ccc(/C=C(/C#N)c2nnc(N3CCOCC3)n2-c2ccccc2)cc1OC | 4.23% (inactive)
CCC(Cc1ccccc1)NC(=O)C1CCCCC1 (stereo unspecified) | 63.1% (active)
CC1OC2C(OC1C)N(S(C)(=O)=O)CCN2S(C)(=O)=O (stereo unspecified) | -7.55% (inactive)
CC(=O)c1cccc(NC(=O)c2cc(C)nn2-c2ccccc2)c1 | 5.19% (inactive)
CC/C(O)=C1\C(=O)CC(C)(C)CC1=NCCc1nc2ccccc2[nH]1 | 25.2% (inactive)
